This is a sample that favours compounds with a hit; in the whole collection about 17% have one here.
HepG2 tox: qHTS for Inhibitors of TGF-b: Cytotox Counterscreen | HepG2 CAGA-GFP viability, ATP luminescence, 18 h | Potency, µM (highest dose often 46.1 µM), most hits filed as cytotoxic | 0.76% of 410,000 active | AID 588856, 2011
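CellTiter-Glo luminescence gave cytotoxicity after 18 hours at 37 degrees C. The cells were HepG2 CAGA-GFP in 1% FBS DMEM, stimulated with 500 pg/mL TGF-beta after compound addition. %Activity was normalised to no-cell wells (complete cell-killing) and DMSO (no toxicity), and curves were fitted and classified.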
TGFb SMAD3 inh: qHTS for Inhibitors of TGF-b. HepG2 CAGA-GFP TGF-b/SMAD3 reporter, GFP fluorescence, 18 h; TGF-beta stimulated, 500 pg/mL final. AID 588855, 2011. Potency, µM (top dose mostly 46.1 µM), usual class: inhibitors. 1.2% of 410,000 active; also: nearly all actives have a fitted effect of over 65% in size
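TGF-beta reporter screen: HEPG2 CAGA-GFP, 1% FBS, 500 pg/mL TGF-beta final, 18 h; per-cell GFP summed per well; curves fitted and categorized by class.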
ATXN viability: Viability Counterscreen for Primary qHTS for Inhibitors of ATXN expression; 0.49% of 400,000 active; S2 cells (HEK-293 line with an ATXN2-luciferase reporter) viability, CellTiter-Fluor protease fluorescence, 24 h; AID 651635, 2014; Potency, µM (titrated, usually from 56.7 µM), hits mostly cytotoxic; also: nearly all actives have a fitted effect of over 40% in size
TDP1 cell noCPT: qHTS for Inhibitors of human tyrosyl-DNA phosphodiesterase 1 (TDP1): qHTS in cells in absence of CPT | DT40 Tdp1-/- hTDP1 cells, no CPT, ATP luminescence, 48 h | Potency, µM (top dose mostly 46.2 µM), hits mostly inhibitors | 15% of 420,000 active | AID 686978, 2013; also: nearly all actives have a fitted effect of over 55% in size
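Growth of hTDP1-complemented DT40 Tdp1-knockout cells is measured by ATP luminescence after at least 48 hr compound exposure at 37 °C, with DMSO substituting for the 20 nM CPT used in the parallel screen.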
TDP1 cell CPT: qHTS for Inhibitors of human tyrosyl-DNA phosphodiesterase 1 (TDP1): qHTS in cells in presence of CPT | chicken DT40 Tdp1-/-;hTDP1 cells + 20 nM CPT, ATP luminescence, 48 h | Potency, µM (doses to about 46.2 µM), usual class: inhibitors | 12% of 420,000 active | AID 686979, 2013; also: nearly all actives have a fitted effect of over 55% in size
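Cell growth measured by CellTiter-Glo luminescence after a minimum 48 h, 37 C compound exposure with 20 nM CPT in Tdp1-knockout DT40 cells stably expressing hTDP1, seeded 400/well; qHTS titration format.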
ATXN2 expr inh: Primary qHTS for Inhibitors of ATXN expression. HEK-293 ATXN2-luciferase reporter, luminescence, 24 h. Potency, µM (top dose mostly 57 µM), actives largely listed as inhibitors. 0.72% of 360,000 active. AID 1745845, 2022; also: nearly all actives have a fitted effect of over 55% in size
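qHTS (up to 57 uM final) was run with 24 h compound exposure of reporter cells at 37 °C. Each well was multiplexed: SteadyGlo luminescence measured ATXN2-luciferase expression after a fluorogenic Gly-Phe-AFC viability readout (25 uM final).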
Numbers stand for hits; [ ] = remark or other dose. Calls follow the shape of the dose curve; as a rule, active = well fitted curve in the direction sought with a large enough effect; inconclusive = small, poorly fitted or top-dose-only effect, or another doubt; inactive = no such curve, though single readings can be large; an effect the other way counts as inactive or inconclusive.

How did CCOC(=O)C1=C(CSc2nc3c(cc2C#N)CN(C)CC3)OC(N)=C(C#N)C1c1ccc(Cl)cc1 (stereo not drawn) do in these assays?
HepG2 tox: inactive; TGFb SMAD3 inh: inactive; ATXN viability: inactive; TDP1 cell noCPT: inconclusive; TDP1 cell CPT: inconclusive; ATXN2 expr inh: inactive

What do the screens show for `CCOC(=O)c1c(C)oc2c1cc(NS(=O)(=O)c1ccc(C(=O)O)cc1)c1ccccc12`?
HepG2 tox: inactive; TGFb SMAD3 inh: inconclusive; ATXN viability: inactive; TDP1 cell noCPT: inactive; TDP1 cell CPT: inactive; ATXN2 expr inh: inactive

How did CC(C)CN(CC(C)C)CC(O)COc1ccccc1Br (stereo not drawn) do in these assays?
HepG2 tox: 11µM; TGFb SMAD3 inh: 11µM; ATXN viability: inactive; TDP1 cell noCPT: 15µM; TDP1 cell CPT: inconclusive; ATXN2 expr inh: inactive

Results for CCOC(=O)c1c(NC(=O)Cc2cccs2)sc(C(=O)N2CCCCC2)c1C ?
HepG2 tox: inactive; TGFb SMAD3 inh: inactive; ATXN viability: inconclusive; TDP1 cell noCPT: 9.2µM; TDP1 cell CPT: inconclusive; ATXN2 expr inh: inactive

How did O=c1ccn([C@@H]2O[C@H](CNCc3ccc(-n4cccn4)cc3)[C@@H](O)[C@H]2O)c(=O)[nH]1 do in these assays?
HepG2 tox: inactive; TGFb SMAD3 inh: inactive; ATXN viability: inactive; TDP1 cell noCPT: inactive; TDP1 cell CPT: inactive; ATXN2 expr inh: inactive

How did O=C(CSc1nnc(-c2ccccc2Br)o1)Nc1nncs1 do in these assays?
HepG2 tox: 16µM; TGFb SMAD3 inh: inactive; ATXN viability: inactive; TDP1 cell noCPT: inactive; TDP1 cell CPT: inactive; ATXN2 expr inh: inactive

Results for COCCCn1cc(C(=O)c2cc(OC)ccc2OCC(=O)Nc2cc(C)on2)cc(C#N)c1=O ?
HepG2 tox: inactive; TGFb SMAD3 inh: inactive; ATXN viability: inactive; TDP1 cell noCPT: inactive; TDP1 cell CPT: inactive; ATXN2 expr inh: inactive

What do the screens show for `Cc1ccc(Cn2c(=N)c(C(=O)NCC3CCCO3)cc3c(=O)n4cccc(C)c4nc32)cc1` (stereo not drawn)?
HepG2 tox: inactive; TGFb SMAD3 inh: inactive; TDP1 cell noCPT: 9.2µM; TDP1 cell CPT: 7.3µM; ATXN2 expr inh: inactive

What do the screens show for `Cc1ccc([C@H]2C[C@@H](O)[C@H](n3cc(C4CC4)nn3)CN2C(=O)c2cccs2)cc1`?
HepG2 tox: inactive; TGFb SMAD3 inh: inactive; ATXN viability: inactive; TDP1 cell noCPT: 21µM; TDP1 cell CPT: inconclusive; ATXN2 expr inh: inactive

How did COc1ccc(C2=NS(=O)(=O)N(C)C(C(=O)N3CCC(C)CC3)=C2)cc1 do in these assays?
HepG2 tox: inactive; TGFb SMAD3 inh: inactive; ATXN viability: inconclusive; TDP1 cell noCPT: inconclusive; TDP1 cell CPT: inconclusive; ATXN2 expr inh: inactive

How did CC(C)CC(=O)NC(=S)Nc1ccc(N2CCCC2)c(Cl)c1 do in these assays?
HepG2 tox: inactive; TGFb SMAD3 inh: inactive; ATXN viability: inactive; TDP1 cell noCPT: inactive; TDP1 cell CPT: inactive; ATXN2 expr inh: inactive

What do the screens show for `CN(CCO)c1cc(N2CCN(C(=O)c3ccco3)CC2)c2nonc2c1[N+](=O)[O-]`?
HepG2 tox: inactive; TGFb SMAD3 inh: inactive; ATXN viability: inactive; TDP1 cell noCPT: inactive; TDP1 cell CPT: inactive; ATXN2 expr inh: inactive

What do the screens show for `Cc1ccc(-n2nnnc2SCn2nnc3ccccc3c2=O)c(C)c1`?
HepG2 tox: inactive; TGFb SMAD3 inh: inactive; ATXN viability: inactive; TDP1 cell noCPT: 8.2µM; TDP1 cell CPT: 9.2µM; ATXN2 expr inh: inactive

Results for COc1cc(/C=N/NC(=O)c2cc3ccccc3[nH]2)ccc1O ?
HepG2 tox: inactive; TGFb SMAD3 inh: inactive; ATXN viability: inactive; TDP1 cell noCPT: inactive; TDP1 cell CPT: inactive; ATXN2 expr inh: inactive

What do the screens show for `Cc1ccccc1NC(=O)c1ccc2nc(Cc3ccccc3)oc2c1`?
HepG2 tox: inactive; TGFb SMAD3 inh: inactive; ATXN viability: inconclusive; TDP1 cell noCPT: inconclusive; TDP1 cell CPT: inconclusive; ATXN2 expr inh: inconclusive

How did CCCCCCSc1ccc([C@H]2N[C@@](Cc3ccccc3)(C(=O)OC)[C@H]3C(=O)N(C)C(=O)[C@@H]23)cc1 do in these assays?
HepG2 tox: inactive; TGFb SMAD3 inh: inconclusive; ATXN viability: inactive; TDP1 cell noCPT: 21µM; TDP1 cell CPT: inconclusive; ATXN2 expr inh: inactive

What do the screens show for `Cc1ccc(NC(=O)c2ncn(CCCN3CCN(Cc4cccc5ccccc45)CC3)n2)cc1C`?
HepG2 tox: inactive; TGFb SMAD3 inh: inconclusive; ATXN viability: 32µM; TDP1 cell noCPT: 13µM; TDP1 cell CPT: 21µM; ATXN2 expr inh: inconclusive

What do the screens show for `COc1ccccc1-c1ocnc1C(=O)N1CCN(S(=O)(=O)c2ccc(NC(C)=O)cc2)CC1`?
HepG2 tox: inactive; TGFb SMAD3 inh: inactive; ATXN viability: inactive; TDP1 cell noCPT: inconclusive; TDP1 cell CPT: inactive; ATXN2 expr inh: inactive

Results for CN(C)c1ccc(C(CNS(=O)(=O)c2ccc(Cl)cc2)N2CCCC2)cc1 (stereo not drawn) ?
HepG2 tox: inactive; TGFb SMAD3 inh: inactive; TDP1 cell noCPT: inconclusive; TDP1 cell CPT: inconclusive

What do the screens show for `COc1ccc(-c2oc3ncn4nc(COc5c(C)cccc5C)nc4c3c2-c2ccc(OC)cc2)cc1`?
HepG2 tox: inactive; TGFb SMAD3 inh: inactive; ATXN viability: inactive; TDP1 cell noCPT: inconclusive; TDP1 cell CPT: inconclusive; ATXN2 expr inh: inactive

Results for COc1ccc(NC(=O)C(CC(C)C)NC(=O)C2CCCCC2)c(OC)c1 (stereo not drawn) ?
HepG2 tox: inactive; TGFb SMAD3 inh: inactive; ATXN viability: inconclusive; TDP1 cell noCPT: inconclusive; TDP1 cell CPT: inconclusive; ATXN2 expr inh: inactive

Results for COc1ccc(CC(N)c2csc(Nc3cnccn3)n2)cc1 (stereo not drawn) ?
HepG2 tox: inactive; TGFb SMAD3 inh: inactive; ATXN viability: inactive; TDP1 cell noCPT: inconclusive; TDP1 cell CPT: inconclusive; ATXN2 expr inh: inconclusive

What do the screens show for `COc1ccccc1NC(=O)CSc1nnc(-c2nonc2NC(C)=O)n1-c1ccccc1`?
HepG2 tox: inactive; TGFb SMAD3 inh: inactive; ATXN viability: inactive; TDP1 cell noCPT: 23µM; TDP1 cell CPT: inconclusive; ATXN2 expr inh: inactive

Results for CC(C)CN1CCC(=O)N(CCC#N)CC1 ?
HepG2 tox: inactive; TGFb SMAD3 inh: inactive; ATXN viability: inactive; TDP1 cell noCPT: inactive; TDP1 cell CPT: inactive; ATXN2 expr inh: inactive

How did Cc1ccc([C@H]2C[C@H](n3cc(-c4ccc(F)cc4)nn3)[C@@H](O)CN2C(=O)c2cccs2)cc1 do in these assays?
HepG2 tox: inactive; TGFb SMAD3 inh: inactive; ATXN viability: inconclusive; TDP1 cell noCPT: inconclusive; TDP1 cell CPT: inactive; ATXN2 expr inh: inactive

What do the screens show for `C=C1C(=O)OC2CC1C(OC(C)=O)CC(C)=CCCC(C)=CCC[C@@]2(C)O` (stereo partly drawn)?
TDP1 cell noCPT: 3.3µM; TDP1 cell CPT: 2.9µM

Results for COc1cccc(C(=O)NC2CC3CCCC(C2)N3S(=O)(=O)c2ccccc2)c1 (stereo not drawn) ?
HepG2 tox: inactive; TGFb SMAD3 inh: inconclusive; ATXN viability: inactive; TDP1 cell noCPT: 12µM; TDP1 cell CPT: 13µM; ATXN2 expr inh: inactive

Results for Cc1ccc(C)c(N2CCN(S(=O)(=O)c3cc(C(=O)Nc4cc(Cl)cc(Cl)c4)ccc3F)CC2)c1 ?
HepG2 tox: inactive; TGFb SMAD3 inh: inactive; TDP1 cell noCPT: 16.4µM; TDP1 cell CPT: 11.6µM
